A short description of test [1]: Nuclear factor erythroid 2-related factor 2/antioxidant responsive element (Nrf2/ARE) small molecule agonists: qHTS cell viability counter screen in human keratinocytes (AID 1919968; active = well fitted curve in the direction sought with a large enough effect in the repeat runs; an effect the other way counts as inactive or inconclusive; note: nearly all actives have a fitted effect of over 55% in size). The essentials: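 After a 5 h attachment period, ARE-reporter keratinocytes were dosed with compounds in DMSO and then cultured 23 h at 37 C. Cell viability came from CellTiter-Fluor signal read after a further 1 h.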

Test [2] concerns the target KiSS-1 receptor (Homo sapiens) (UniProt Q969F8). Briefly: Human kisspeptin (KISS1R) small molecule agonists, calcium flux assay in KISS1R-HEK293 cells (AID 1920064; active = well fitted curve in the direction sought with a large enough effect in the repeat runs; an effect the other way counts as inactive or inconclusive). In short, it runs like this:
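Kinetic calcium assay, 1 s sampling over 3 min at Ex/Em 480/540, in HEK293 cells engineered with human KISS1R; compounds delivered in DMSO after 1 h dye loading.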

The nature of test [3]: G protein-coupled receptor (GPCR) small molecule agonists, calcium flux assay: HEK293 wild type cell line counter screen (AID 1920065). The essentials: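 Calcium-sensitive dye, loaded 1 h at 37 C into cells cultured 18 h, reports compound-evoked calcium release as fluorescence (Ex/Em 480/540), measured over 3 min. Agonist mode; 15-point titrations, triplicate.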
In general terms: Calcium assays in cells follow changes in intracellular calcium, usually with a dye or a luminescent sensor.

A short description of test [4]: p53 small molecule agonists, cell-based qHTS assay with human liver microsomes (AID 1963577). The essentials:
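p53RE-bla cells, 4,000/well, compound added after 5 h, with human liver microsomes 0.5 mg/mL and NADPH 0.5 mg/mL final; 16 h at 37 C, then LiveBLAzer 2 h RT, fluorescence.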
In general terms: In qHTS, concentration-response curves come from the screen itself.

Test [5] can be described thus: p53 small molecule agonists, cell-based qHTS assay with rat liver microsomes (AID 1963578). In short, it runs like this: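 p53RE-bla cells, 4,000/well, pre-incubated 5 h, then given compounds plus rat liver microsomes (0.5 mg/mL final) and NADPH (0.5 mg/mL final). Incubation 16 h at 37 C; beta-lactamase reporter read by LiveBLAzer fluorescence after 2 h at room temperature.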

Test [6] in a line: p53 small molecule agonists, cell-based qHTS assay with human liver microsomes: qHTS cell viability counter screen (AID 1963579). Note: nearly all actives have a fitted effect of over 45% in size. Note: potency is the fitted concentration of half-maximal effect. In short, it runs like this:
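p53RE-bla cells, 4,000/well, dosed 5 hours after plating, with human liver microsomes (0.5 mg/mL final) plus NADPH (0.5 mg/mL final), 16 hours at 37 C. Viability read as CellTiter-Glo luminescence after 30 min at room temperature.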

The nature of test [7]: p53 small molecule agonists, cell-based qHTS assay with rat liver microsomes: qHTS cell viability counter screen (AID 1963580). Note: nearly all actives have a fitted effect of over 45% in size. In short, it runs like this:
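Viability is assessed in parallel with the p53 reporter read: HCT-116 p53RE-bla cells receive compounds plus rat microsomes and NADPH (0.5 mg/mL final apiece), incubate 16 h at 37 C, and then CellTiter-Glo luminescence is recorded.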

Test [8] is described as follows: p53 small molecule agonists, cell-based qHTS assay: qHTS cell viability counter screen (AID 1963581). Note: nearly all actives have a fitted effect of over 45% in size. The essentials:
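Following 5 h attachment, HCT-116 p53RE-bla cells took up compound for 16 h at 37 C; the reporter was read with B/G FRET substrate (2 h RT), and viability then via CellTiter-Glo ATP luminescence.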

Test [9] concerns the target 5-hydroxytryptamine receptor 2A (Homo sapiens) (UniProt P28223). The test can be described thus: 5-hydroxytryptamine receptor 2A (HTR2A) small molecule antagonists, cell-based qHTS assay (AID 1963586). Note: nearly all actives have a fitted effect of over 45% in size. The essentials:
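Antagonist-mode intracellular calcium assay: DOI (4 nM) added after 5 min compound pre-incubation at room temperature to dye-loaded HTR2A-CHO cells. Fluorescence followed for 3 min, sampled every second.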

Test [10] shares this target. Briefly: 5-hydroxytryptamine receptor 2A (HTR2A) small molecule agonists, cell-based qHTS assay (AID 1963587). Note: nearly all actives have a fitted effect of over 30% in size. In short, it runs like this:
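CHO cells stably expressing human HTR2A, plated 18 h, loaded with calcium dye 1 h at 37 C. Agonist mode: compounds added and intracellular calcium fluorescence recorded kinetically for 2 min at 1 sec intervals.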

In test [11] the target is Muscarinic acetylcholine receptor M1 (Homo sapiens) (UniProt P11229). The test can be described thus: Cholinergic receptor muscarinic 1 (CHRM1) small molecule agonists, cell-based qHTS assay (AID 1963589). Note: nearly all actives have a fitted effect of over 35% in size. The essentials: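 Measures agonist-induced intracellular calcium rise. Stable human CHRM1 CHO line, 1 h dye load at 37 C, compounds from DMSO, kinetic fluorescence read.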
Muscarinic acetylcholine receptor M1 (Homo sapiens), sequence (P11229 whole entry, looked up): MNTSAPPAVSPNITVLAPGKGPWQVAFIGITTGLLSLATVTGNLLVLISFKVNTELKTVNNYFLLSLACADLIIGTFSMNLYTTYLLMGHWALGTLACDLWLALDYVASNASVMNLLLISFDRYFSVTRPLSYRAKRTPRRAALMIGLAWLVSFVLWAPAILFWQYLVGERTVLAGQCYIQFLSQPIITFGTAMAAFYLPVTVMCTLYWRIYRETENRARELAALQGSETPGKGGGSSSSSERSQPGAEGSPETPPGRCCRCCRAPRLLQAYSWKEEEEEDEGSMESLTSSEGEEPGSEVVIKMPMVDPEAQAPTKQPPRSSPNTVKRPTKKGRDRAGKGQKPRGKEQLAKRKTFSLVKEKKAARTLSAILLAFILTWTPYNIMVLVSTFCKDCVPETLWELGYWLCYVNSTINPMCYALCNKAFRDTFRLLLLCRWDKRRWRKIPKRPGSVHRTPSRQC

The nature of test [12]: cAMP Responsive Elements (CRE) small molecule agonists, cell-based qHTS assay (AID 1963590). In short, it runs like this: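 A CRE-responsive beta-lactamase reporter in HEK 293T cells was used. Treatment ran 3 h at 37 C; detection used LiveBLAzer B/G FRET substrate for 2 h at room temperature.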
Test [13] is described as follows: cAMP Responsive Elements (CRE) small molecule antagonists, cell-based qHTS assay (AID 1963591; active = well fitted inhibition curve with a large enough effect in the signal ratio in the repeat runs, not every such curve was filed as active; the % refers to the signal ratio). The essentials:
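HEK293T cells carrying a CRE-driven beta-lactamase reporter receive compound and NKH477 (0.25 uM final) for 3 h. Fluorescence from LiveBLAzer B/G FRET substrate is read after 2 h at room temperature.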

Test [14] deals with Beta-2 adrenergic receptor (Homo sapiens) (UniProt P07550). The test can be described thus: Adrenergic beta2 receptor (ADRB2) small molecule antagonists, cell-based qHTS assay (AID 1963592). Note: series mostly up to about 92 µM; nearly all actives have a fitted effect of over 50% in size. In short, it runs like this: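 Cells (CHO, stable ADRB2 overexpression) incubated 18-20hr at 37C; compounds added from DMSO; agonist mix (1nM isoproterenol, 100uM IBMX, 25uM Ro-20-1724) added; 0.5hr RT; d2-cAMP and anti-cAMP-cryptate added; 1hr RT; 665/615 nm read.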
Beta-2 adrenergic receptor (Homo sapiens), sequence (P07550 whole entry, looked up): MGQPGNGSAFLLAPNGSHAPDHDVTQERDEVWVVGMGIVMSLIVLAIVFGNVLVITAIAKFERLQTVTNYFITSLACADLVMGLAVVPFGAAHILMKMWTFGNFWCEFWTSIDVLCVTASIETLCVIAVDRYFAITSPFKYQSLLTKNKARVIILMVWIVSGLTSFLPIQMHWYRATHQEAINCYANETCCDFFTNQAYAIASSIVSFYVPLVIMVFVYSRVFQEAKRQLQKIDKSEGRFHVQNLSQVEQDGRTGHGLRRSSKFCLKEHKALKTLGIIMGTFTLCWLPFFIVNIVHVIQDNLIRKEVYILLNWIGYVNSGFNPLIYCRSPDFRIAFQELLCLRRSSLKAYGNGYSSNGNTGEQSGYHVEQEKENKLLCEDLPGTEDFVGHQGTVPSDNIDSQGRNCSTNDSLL

Test [15] has as its target D(2) dopamine receptor (Homo sapiens) (UniProt P14416). The test can be described thus: Dopamine D2 receptor (DRD2) small molecule agonists, cell-based qHTS assay (AID 1963594). Note: nearly all actives have a fitted effect of over 35% in size. The essentials: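 HEK293 cells stably expressing human DRD2, pre-treated with PDE inhibitor Ro20-1724 (0.1 mM final) and compound 10 min at room temperature, then stimulated with NKH477 (200nM […]) for 30 min. cAMP read by HTRF (665/620 nm).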

Test [16] shares this target. Briefly: Dopamine D2 receptor (DRD2) small molecule antagonists, cell-based qHTS assay (AID 1963595; active = well fitted inhibition curve with a large enough effect in the signal ratio in the repeat runs, with a control signal flat; the % refers to the signal ratio; note: potency is the fitted concentration of half-maximal effect). In short, it runs like this:
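Antagonism was scored as restored cAMP in HEK293-DRD2 cells. These cells were stimulated with 200 nM NKH477 and 12 nM quinpirole for 30 min at room temperature, in the presence of 0.1 mM Ro20-1724.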

For test [17], the target named is Gonadotropin-releasing hormone receptor (Homo sapiens) (UniProt P30968). The test can be described thus: Human gonadotropin-releasing hormone receptor (GnRHR) small molecule agonists, calcium flux assay in GnRHR-HEK293 cells (AID 1920063). Note: nearly all actives have a fitted effect of over 35% in size. The essentials: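 We seeded human GnRHR-expressing HEK293 cells for 18 hours, loaded them with calcium dye for an hour at 37 C, added test compounds, and recorded fluorescence intensity kinetically for three minutes.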
Gonadotropin-releasing hormone receptor (Homo sapiens), sequence (P30968 whole entry, looked up): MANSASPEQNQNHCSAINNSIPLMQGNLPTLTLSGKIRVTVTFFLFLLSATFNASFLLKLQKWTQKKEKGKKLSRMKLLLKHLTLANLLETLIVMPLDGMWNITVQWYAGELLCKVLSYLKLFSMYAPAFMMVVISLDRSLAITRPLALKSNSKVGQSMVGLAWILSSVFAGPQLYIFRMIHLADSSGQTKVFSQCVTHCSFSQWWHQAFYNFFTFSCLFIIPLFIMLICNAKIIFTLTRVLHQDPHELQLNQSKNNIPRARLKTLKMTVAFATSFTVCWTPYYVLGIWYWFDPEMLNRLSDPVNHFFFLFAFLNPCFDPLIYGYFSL

A short description of test [18]: p53 small molecule agonists, cell-based qHTS assay (AID 1963582; active = well fitted activation curve with a large enough effect in the signal ratio in the repeat runs, not every such curve was filed as active; the % refers to the signal ratio). The essentials: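 In this cell-based concentration-response screen, a p53 response element drives beta-lactamase; cells received DMSO-borne compounds after 5 h culture and were incubated a further 16 h before FRET substrate development.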
The target of test [19] is Muscarinic acetylcholine receptor M1 (Homo sapiens) (UniProt P11229). The test can be described thus: Cholinergic receptor muscarinic 1 (CHRM1) small molecule antagonists, cell-based qHTS assay (AID 1963588). Note: nearly all actives have a fitted effect of over 40% in size. Note: potency is the fitted concentration of half-maximal effect. In short, it runs like this:
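CHRM1-CHO calcium-flux assay, antagonist mode. Cells were seeded 18 h, dye-loaded 1 h at 37 C and given compound for 5 min at RT, then acetylcholine was added at 50nM. FDSS fluorescence was read 3 min; 15 concentrations, three runs.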

A number with no mark means an inactive call. Records with an inconclusive call do not appear. Activity calls are given as the source filed them. Unless noted, calls come from the whole dose curve.

KiSS-1 receptor (Homo sapiens), sequence (Q969F8 whole entry, looked up): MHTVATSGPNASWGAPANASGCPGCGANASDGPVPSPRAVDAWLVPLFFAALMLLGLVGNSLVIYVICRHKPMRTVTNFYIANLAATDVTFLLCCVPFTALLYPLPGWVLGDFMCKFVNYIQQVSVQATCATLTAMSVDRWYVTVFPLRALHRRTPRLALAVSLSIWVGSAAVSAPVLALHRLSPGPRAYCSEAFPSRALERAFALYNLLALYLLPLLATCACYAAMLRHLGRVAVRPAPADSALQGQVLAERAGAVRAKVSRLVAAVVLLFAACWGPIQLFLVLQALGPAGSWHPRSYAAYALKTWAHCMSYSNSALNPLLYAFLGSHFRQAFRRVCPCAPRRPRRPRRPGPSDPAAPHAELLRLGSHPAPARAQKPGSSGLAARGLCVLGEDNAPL
5-hydroxytryptamine receptor 2A (Homo sapiens), sequence (P28223 whole entry, looked up): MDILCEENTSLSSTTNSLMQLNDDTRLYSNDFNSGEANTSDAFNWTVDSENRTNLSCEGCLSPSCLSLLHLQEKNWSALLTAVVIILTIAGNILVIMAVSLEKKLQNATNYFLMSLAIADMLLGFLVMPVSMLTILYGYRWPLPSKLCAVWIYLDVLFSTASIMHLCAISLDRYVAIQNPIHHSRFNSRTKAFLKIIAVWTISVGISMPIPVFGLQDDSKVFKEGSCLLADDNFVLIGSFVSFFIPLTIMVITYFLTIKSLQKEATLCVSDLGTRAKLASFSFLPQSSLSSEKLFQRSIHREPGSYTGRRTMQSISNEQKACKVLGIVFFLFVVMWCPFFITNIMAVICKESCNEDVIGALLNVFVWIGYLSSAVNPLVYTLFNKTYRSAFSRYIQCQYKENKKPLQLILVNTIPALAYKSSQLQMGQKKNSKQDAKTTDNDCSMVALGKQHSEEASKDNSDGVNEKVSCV
D(2) dopamine receptor (Homo sapiens), sequence (P14416 whole entry, looked up): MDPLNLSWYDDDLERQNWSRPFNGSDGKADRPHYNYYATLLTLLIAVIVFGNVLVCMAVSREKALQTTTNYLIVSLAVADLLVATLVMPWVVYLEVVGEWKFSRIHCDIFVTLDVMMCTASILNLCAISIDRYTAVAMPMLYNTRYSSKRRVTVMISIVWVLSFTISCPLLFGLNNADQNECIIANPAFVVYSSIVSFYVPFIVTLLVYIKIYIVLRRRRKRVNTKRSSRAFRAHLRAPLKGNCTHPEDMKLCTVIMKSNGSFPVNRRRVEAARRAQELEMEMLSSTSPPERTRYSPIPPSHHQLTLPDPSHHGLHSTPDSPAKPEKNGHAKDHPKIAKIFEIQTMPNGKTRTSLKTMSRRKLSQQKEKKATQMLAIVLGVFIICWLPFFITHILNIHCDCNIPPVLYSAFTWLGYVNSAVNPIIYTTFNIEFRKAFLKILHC

As for `OCCCO`, the Potency entry in test [1], in test [4], in [5], in test [6], in test [7] and in [8] was “inactive” throughout. The Potency result in test [9], in test [10], in [11], in test [12], in [13] and in test [14] was “inactive” throughout. The Potency result in [15] and in test [16] was “inactive” each time. Also, the result in test [2] and in [3] was inactive.
As to `CCCCN(CCCC)C(C(N)=O)c1ccc(OC)cc1` (stereo not drawn), the Potency entry in [1], in [17], in [5], in test [6], in [7] and in test [8] was “inactive” in each case. In addition, the Potency result in [18], in [10], in [19], in test [11], in test [12] and in [13] was “inactive” in each case. The Potency entry in [15] and in [16] was “inactive” each time. Moreover, the result in test [2] and in test [3] was inactive.
On to `Nc1ncnc2c1ncn2[C@H]1CC[C@@H](CO)O1`, for which the Potency entry in [1], in test [4], in [5], in [6], in test [7] and in [8] was “inactive” each time. Further, the Potency entry in test [18], in [9], in [10], in test [19], in [11] and in test [12] was “inactive” in each case. Also, the Potency result in test [14], in test [15] and in [16] was “inactive” in each case. For the same compound, the result in test [2] and in test [3] was inactive.
In the case of `CN1CCCCC1CCN1c2ccccc2Sc2ccc(S(C)=O)cc21` (stereo not drawn), the Potency result in [1], in test [17], in test [4], in test [6], in [7] and in test [18] was “inactive” in each case. Further, the Potency entry in test [10], in [11], in test [12], in test [13], in [14] and in [15] was “inactive” throughout. The outcome in [2] and in [3] was inactive. The results for the Potency in test [19] and in [16] were 10.3 nM (active) and 1.88 µM (active), respectively.
`O=[N+]([O-])c1ccc(CO)cc1`: the Potency result in test [1], in test [17], in test [4], in test [5], in test [6] and in test [7] was “inactive” each time. Further, the Potency result in test [8], in test [18], in test [9], in test [10], in [19] and in test [11] was “inactive” each time. Also, the Potency result in [12], in test [15] and in [16] was “inactive” throughout. In addition, the result in [2] was inactive.
On to `O=C1c2ccccc2C(=O)C1(O)O`, for which the Potency result in test [1], in test [17], in [4], in test [5], in test [7] and in [8] was “inactive” in each case. In addition, the Potency result in test [9], in [10], in test [19], in test [11], in [14] and in test [15] was “inactive” throughout. The Potency result in test [16] was “inactive”. Further, in [2], the result was inactive. The Potency in test [6] was 36.5 µM (active).
On to `C/C=C(\C)C(=O)OCCc1ccccc1`, for which the Potency result in test [1], in test [17], in [4], in [5], in test [6] and in test [7] was “inactive” in each case. In addition, the Potency entry in test [8], in test [18], in test [9], in test [10], in test [19] and in test [11] was “inactive” throughout. Besides, the Potency entry in test [13], in [14], in [15] and in [16] was “inactive” in each case. Further, the result in test [3] was inactive.

The record behind these values is PubChem BioAssay (Tox21).
